15 compounds from PubChem BioAssay can be followed below.

For part of these data: Entries with a potency or affinity are not part of this list. Calls of active or inactive are those of the source.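 Rule for the calls, unless noted: active = primary screen hit whose calcium fluorescence ratio, in both repeats, exceeds the weak agonist control mean by 3 SD; inactive = the rest.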

The subject of assay [1] is TRPC4 beta (transient receptor potential cation channel C4), mouse. The experiment in a line: TRPC4 cation channel opening, retest – cell-based, Fluo4 calcium, HEK293 TRPC4beta/mu-opioid, duplicates, 10 µM, confirmation (AID 2426;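 active = fluorescence ratio normalized to control raised more than 50% in primary screen plus both repeat runs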). The following applies: Fluo4 calcium fluorescence, at 10 µM; hits give high values.
Assay [2] relates to transient receptor potential cation channel C4 beta (TRPC4), mouse. The experiment in a line: TRPC4 cation channel opening, second retest – cell-based, second round, Fluo4, HEK293 TRPC4beta/mu-opioid, 1 µM, confirmation (AID 2461;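 active = primary screen active and over 50% activation in each of two duplicate runs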). Conditions: Fluo4 calcium fluorescence, at 1 µM; hits give high values.
For assay [3], the system named is TRPC4 (transient receptor potential cation channel C4 beta), mouse. The assay is described as follows: potentiation of DAMGO EC20 TRPC4 response – cell-based, second round, Fluo-4, HEK293 TRPC4beta/mu-opioid, 1 µM, confirmation (AID 2554;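 active = primary screen hit whose fluorescence ratio, in both repeats, exceeds the weak agonist control mean by 3 SD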). Conditions: DAMGO EC20, Fluo-4 calcium flux, at 1 µM; hits give high values. In general terms: A change in cytosolic calcium serves as a functional read-out for many receptors and channels.

Assay [4] relates to TRPC4 beta (transient receptor potential cation channel C4), mouse. The experiment in a line: potentiation of DAMGO EC20 TRPC4 response – cell-based, Fluo-4, HEK293 TRPC4beta/mu-opioid, confirmation (AID 2555). Conditions: DAMGO EC20, Fluo-4 calcium flux, at 10 µM; hits give high values.
Assay [5] concerns the target Short transient receptor potential channel 4 (Mus musculus) (UniProt Q9QUQ5). The experiment in a line: blockers of DAMGO-evoked TRPC4 calcium flux – cell-based, Fluo4, HEK293 TRPC4beta/mu-opioid, confirmation (AID 2636;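 active = calcium signal cut by more than 3 SD below the full-agonist control yet still positive, in both repeats and the earlier primary screen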). The following applies: at 10 µM; hits give high values.
The target is the same in assay [6]. The experiment in a line: blockers of DAMGO-evoked TRPC4 calcium flux – cell-based, second round, Fluo4, HEK293 TRPC4beta/mu-opioid, 1 µM, confirmation (AID 2637;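 active = calcium signal ratio cut to more than 3 SD under the fully stimulated control mean yet still positive, in both repeats and the primary screen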). The following applies: at 1 µM; hits give high values.
The target is the same in assay [7]. The experiment in a line: calcium entry via TRPC4 opening agents – cell-based, HEK293 TRPC4/mu-opioid, Fluo-4 calcium, dose response (AID 434937;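 active = primary screen activator hit with a dose response curve and TRPC4 channel activation at any tested dose; inactive = no activation, no dose response, or not a primary hit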).
For assay [8] the target is unchanged. The experiment in a line: potentiation of DAMGO-evoked TRPC4 calcium signal – cell-based, HEK293 TRPC4/mu-opioid, Fluo-4 calcium, EC20 DAMGO, dose response (AID 434941;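 active = earlier screen potentiator hit that boosts the TRPC4 ion channel at some dose, with a dose response; inactive = no potentiation, no dose response, or not a prior hit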;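 note: calcium entry triggered by an EC20 dose of DAMGO at the co-expressed mu-opioid receptor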).
For assay [9] the target is unchanged. The assay is described as follows: block of DAMGO-driven TRPC4 calcium entry – cell-based, HEK293 TRPC4/mu-opioid, Fluo-4 calcium, dose response (AID 434942;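 active = primary screen inhibitor hit that blocks the TRPC4 channel at some tested dose, yielding a dose curve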).
Assay [10] deals with Short transient receptor potential channel 6 (Mus musculus) (UniProt Q61143). The experiment in a line: TRPC6 blockade by TRPC4 inhibitor hits – cell-based, HEK293, membrane potential dye, duplicate, selectivity assay for TRPC4 inhibitor project, confirmation (AID 434948;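 active = active in primary screen and both duplicates, each dropping signal beyond three positive-control SD with fluorescence still positive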). The following applies: HEK293 TRPC6, membrane potential dye fluorescence, at 10 µM, stimulated with maximal-effect acetylcholine; hits give high values.
Sequence of Short transient receptor potential channel 6 (Mus musculus) (Q61143 whole entry, looked up): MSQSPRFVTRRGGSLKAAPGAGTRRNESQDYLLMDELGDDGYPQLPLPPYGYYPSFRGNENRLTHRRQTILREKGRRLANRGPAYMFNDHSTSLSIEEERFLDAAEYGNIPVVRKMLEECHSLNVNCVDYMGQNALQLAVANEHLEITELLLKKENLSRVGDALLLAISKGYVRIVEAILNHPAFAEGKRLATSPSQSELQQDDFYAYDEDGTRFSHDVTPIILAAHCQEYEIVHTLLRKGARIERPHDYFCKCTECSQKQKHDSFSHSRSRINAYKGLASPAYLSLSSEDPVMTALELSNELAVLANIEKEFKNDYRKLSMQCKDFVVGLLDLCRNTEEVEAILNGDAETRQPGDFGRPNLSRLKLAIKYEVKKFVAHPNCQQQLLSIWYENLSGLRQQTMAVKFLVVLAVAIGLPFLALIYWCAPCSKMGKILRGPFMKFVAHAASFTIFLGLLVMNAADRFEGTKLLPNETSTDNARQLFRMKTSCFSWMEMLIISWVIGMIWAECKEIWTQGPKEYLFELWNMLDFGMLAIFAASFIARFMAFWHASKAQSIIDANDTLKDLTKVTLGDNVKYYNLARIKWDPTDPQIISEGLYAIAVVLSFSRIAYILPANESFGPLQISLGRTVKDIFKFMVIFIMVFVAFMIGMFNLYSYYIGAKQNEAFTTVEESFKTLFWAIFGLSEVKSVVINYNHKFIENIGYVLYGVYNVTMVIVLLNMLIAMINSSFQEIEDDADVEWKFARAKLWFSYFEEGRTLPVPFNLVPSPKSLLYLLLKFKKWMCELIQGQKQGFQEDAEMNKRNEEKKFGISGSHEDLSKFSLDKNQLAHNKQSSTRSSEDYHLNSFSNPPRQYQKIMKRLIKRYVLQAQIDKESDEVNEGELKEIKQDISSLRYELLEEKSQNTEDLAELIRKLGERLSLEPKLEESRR

Assay [11] has the same target. The experiment in a line: TRPC6 opening by TRPC4 activator hits – cell-based, HEK293, membrane potential dye, duplicate, selectivity assay for TRPC4 activator project, confirmation (AID 434950;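 active = membrane potential signal rise above negative control mean plus 3 SD in both duplicates, also active in the earlier TRPC4 screen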). The following applies: HEK293 TRPC6, membrane potential fluorescence, at 10 µM; activation: hits give high values; outcome: activation.
Assay [12] shares this target. The experiment in a line: positive modulators of mouse TRPC6 channel – HEK293 cells, membrane potential dye, duplicate, selectivity assay for TRPC4 potentiator project, confirmation (AID 434952;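 active = compound raising the membrane signal above positive-control mean plus 3 SD in both repeats, and a primary screen hit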). The following applies: HEK293 TRPC6, membrane potential dye fluorescence, at 10 µM, maximal acetylcholine added after compound; hits give high values.
Assay [13] addresses Short transient receptor potential channel 4 (Mus musculus) (UniProt Q9QUQ5). The assay is described as follows: calcium flux activators in TRPC4/5HT1a cells, counter-screen for TRPC4 activator project, cell-based, second counter screen, HEK293 TRPC4/5HT1a, Fluo-4 (AID 434977;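 active = calcium signal rise above buffer-control mean plus 5 SD in both duplicates, and also a hit in the primary screen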). Conditions: Fluo-4 calcium flux, at 10 µM; hits give high values.
Assay [14] is described as follows: serotonin-gated TRPC4 signal block – cell-based, second counter screen, HEK293 TRPC4/5HT1a, Fluo-4, counter-screen for TRPC4 inhibitor project, confirmation (AID 434978;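 active = primary screen active whose calcium signal fell more than 3 SD beyond the full-serotonin control mean in both duplicate plates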;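 note: serotonin given first at submaximal then at maximal dose after compound preincubation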). The following applies: Fluo-4 calcium flux, at 10 µM, serotonin added to trigger calcium flux; hits give high values.
Assay [15] deals with TRPC4 (mouse), co-expressed with 5HT1a in HEK293. The experiment in a line: enhancement of serotonin-evoked TRPC4 response – cell-based, second counter screen, HEK293 TRPC4/5HT1a, Fluo-4, counter-screen for TRPC4 potentiator project, confirmation (AID 434979;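 active = signal rise over 3 SD above mean of control wells given weak agonist, in both repeats and first screen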). The following applies: Fluo-4 calcium flux, at 10 µM, serotonin added at its EC20 dose; hits give high values.
The nature of assay [16]: nonspecific calcium rise without TRPC4 – cell-based, HEK293 mu-opioid receptor line, counter-screen for TRPC4 activator project, confirmation (AID 449723;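 active = hit in primary screen, with calcium signal over 5 SD above buffer well mean in both duplicates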;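 note: counter screen cells carry the mu-opioid receptor alone and lack TRPC4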). The following applies: HEK293 mu-opioid cells, Fluo-4 calcium fluorescence, at 10 µM; hits give high values.
The nature of assay [17]: nonspecific potentiation of DAMGO calcium response – cell-based, HEK293 mu-opioid receptor line, counter-screen for TRPC4 allosteric potentiator project, confirmation (AID 449724;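 active = calcium signal rise more than 3 SD above the low-dose agonist control mean, in both duplicate plates and the primary screen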;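 note: HEK293 cells carrying mu-opioid receptor only with no TRPC4 channel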). Conditions: HEK293 mu-opioid receptor cells, Fluo-4 calcium flux, at 10 µM, compound added before EC20 DAMGO stimulus; hits give high values. Background: Counterscreens check selectivity or assay interference.

Sequence of Short transient receptor potential channel 4 (Mus musculus) (Q9QUQ5 whole entry, looked up): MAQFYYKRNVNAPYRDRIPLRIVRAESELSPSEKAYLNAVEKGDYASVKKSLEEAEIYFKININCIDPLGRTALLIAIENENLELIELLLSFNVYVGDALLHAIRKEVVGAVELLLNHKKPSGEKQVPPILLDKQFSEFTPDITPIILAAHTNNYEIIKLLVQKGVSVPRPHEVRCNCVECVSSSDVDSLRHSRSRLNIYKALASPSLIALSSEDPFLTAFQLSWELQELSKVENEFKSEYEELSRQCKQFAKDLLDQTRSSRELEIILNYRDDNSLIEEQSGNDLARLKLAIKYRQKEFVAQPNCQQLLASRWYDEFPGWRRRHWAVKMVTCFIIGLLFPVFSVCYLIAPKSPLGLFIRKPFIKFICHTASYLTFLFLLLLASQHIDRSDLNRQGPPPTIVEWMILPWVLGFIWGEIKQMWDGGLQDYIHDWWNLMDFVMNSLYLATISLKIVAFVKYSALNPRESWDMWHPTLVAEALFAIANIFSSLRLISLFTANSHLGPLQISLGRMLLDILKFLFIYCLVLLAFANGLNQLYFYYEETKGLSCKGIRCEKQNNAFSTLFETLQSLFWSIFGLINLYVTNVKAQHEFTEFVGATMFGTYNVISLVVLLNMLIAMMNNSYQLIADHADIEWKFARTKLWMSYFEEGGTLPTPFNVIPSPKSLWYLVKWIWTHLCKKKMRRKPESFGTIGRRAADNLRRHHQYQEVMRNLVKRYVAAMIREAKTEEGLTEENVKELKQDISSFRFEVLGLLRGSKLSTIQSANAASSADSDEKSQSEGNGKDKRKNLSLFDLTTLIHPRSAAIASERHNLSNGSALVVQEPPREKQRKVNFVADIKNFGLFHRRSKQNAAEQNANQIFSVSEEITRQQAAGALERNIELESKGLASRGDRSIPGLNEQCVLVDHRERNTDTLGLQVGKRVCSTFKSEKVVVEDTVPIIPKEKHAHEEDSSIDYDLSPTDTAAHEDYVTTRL

With `COc1ccc(CCNCC(O)COc2ccc(OC)cc2C(C)(C)C)cc1` (stereo not given), the outcome in assay [1], in assay [2], in assay [3], in assay [4], in [5] and in assay [6] was inactive. Moreover, the result in assay [7], in assay [8], in [9], in assay [10], in [11] and in assay [12] was inactive. In addition, the outcome in assay [13], in assay [14], in assay [15], in assay [16] and in [17] was inactive.
`Cc1ccc(NS(=O)(=O)c2ccc(NS(=O)(=O)c3cccs3)cc2)cc1`: the outcome in assay [1], in [2], in assay [3], in assay [4], in assay [5] and in [6] was inactive. Besides, the result in assay [7], in [8], in [9], in assay [10], in assay [11] and in [12] was inactive. For the same compound, the outcome in assay [13], in assay [14], in [16] and in assay [17] was inactive. Further, the potentiation in assay [15] was 15% (active).
For the compound `Cc1ccc(Cn2c(=N)c(C(=O)NC3CCCCC3)cc3c(=O)n4ccccc4nc32)cc1`, the result in [1], in [2], in [3], in assay [5], in assay [6] and in [7] was inactive. The result in assay [8], in [9], in [10], in [11], in assay [12] and in [13] was inactive. In addition, the outcome in assay [14], in assay [15], in assay [16] and in assay [17] was inactive. Besides, in assay [4], the potentiation is 26% (active).
Usually inhibition stands for the percentage by which the read-out fell short of the control. For `COc1ccc(/C=N/NC(=O)c2ccc(F)cc2)cc1CN1CCc2cc(OC)c(OC)cc2C1C` (stereo not given), the outcome in assay [1], in [2], in assay [3], in [4], in assay [6] and in [7] was inactive. The outcome in assay [8], in assay [9], in assay [10], in assay [11], in assay [12] and in assay [13] was inactive. Besides, the result in assay [14], in assay [15], in assay [16] and in assay [17] was inactive. Moreover, in [5], the inhibition is 86% (active).
In the case of `CCCC1C(=O)Nc2ccccc2N1C(=O)c1ccc(C(C)(C)C)cc1` (stereo not given), the outcome in assay [1], in assay [2], in assay [3], in assay [4], in [5] and in assay [6] was inactive. In addition, the result in assay [7], in assay [8], in assay [9], in [10], in [11] and in [12] was inactive. The result in assay [13], in assay [14], in [16] and in assay [17] was inactive. In addition, the potentiation in [15] is 30.4% (active).
As to `CCCSc1nc(C)cc(C)c1S(=O)(=O)c1ccccc1C`, the outcome in [1], in [2], in [3], in assay [4], in assay [5] and in assay [6] was inactive. The result in assay [7], in [8], in assay [9], in assay [10], in assay [11] and in assay [12] was inactive. Further, the result in assay [13], in assay [14], in [15], in [16] and in [17] was inactive.
`O=C(Nc1nnc2n1CCS2)c1ccc(Br)o1`: the outcome in assay [1], in assay [2], in assay [3], in [5], in assay [6] and in assay [7] was inactive. Further, the result in assay [8], in assay [9], in assay [10], in [11], in assay [12] and in assay [13] was inactive. In addition, the result in [14], in assay [16] and in assay [17] was inactive. Also, the figures for the potentiation in assay [4] and in [15] were 80% (active) and 56.3% (active), respectively.
Turning to `CCc1c(C)nc2ccc(Br)cc2c1SCCC#N`, the outcome in assay [1], in [2], in assay [3], in assay [4], in assay [5] and in assay [6] was inactive. Also, the result in [7], in [8], in assay [9], in assay [10], in assay [11] and in assay [12] was inactive. Further, the result in assay [13], in assay [14], in assay [15], in [16] and in assay [17] was inactive.
For `c1cnc(N2CCN(c3cnccn3)CC2)nc1`, the outcome in [1], in assay [2], in assay [3], in assay [4], in assay [5] and in assay [6] was inactive. Besides, the result in assay [7], in assay [8], in assay [9], in [10], in assay [11] and in assay [12] was inactive. For the same compound, the result in assay [13], in assay [14], in assay [15], in [16] and in assay [17] was inactive.
With `Cc1ccc(SC(CC(=O)c2ccc(C(C)(C)C)cc2)C(=O)O)cc1` (stereo not given), the outcome in [1], in assay [2], in assay [3], in [4], in assay [5] and in assay [6] was inactive. In addition, the result in [7], in [8], in assay [9], in [10], in [11] and in assay [12] was inactive. The result in assay [13], in [14], in assay [15], in assay [16] and in [17] was inactive.
As for `CC(C)(C)n1nnnc1C(c1ccc(Cl)cc1)N(Cc1cccnc1)Cc1ccco1` (stereo not given), the result in [1], in assay [2], in assay [3], in [4], in assay [5] and in assay [6] was inactive. The result in [7], in [8], in assay [9], in [10], in [11] and in assay [12] was inactive. For the same compound, the outcome in assay [13], in [14], in assay [15], in [16] and in assay [17] was inactive.
For `COc1ccc(C2CC(=O)c3cnc(N4CCN(Cc5ccccc5)CC4)nc3C2)cc1` (stereo not given), the outcome in assay [1], in assay [2], in assay [3], in assay [4], in assay [5] and in assay [6] was inactive. Besides, the outcome in [7], in assay [8], in assay [9], in assay [10], in assay [11] and in [12] was inactive. Further, the result in assay [13], in assay [14], in assay [16] and in [17] was inactive. For the same compound, in [15], the potentiation was 14.7% (active).
For `O=C(NC1CCCC1)c1cc2ccccc2o1`, the outcome in [1], in assay [2], in assay [3], in assay [5], in assay [6] and in assay [7] was inactive. Besides, the outcome in [8], in assay [9], in assay [10], in [11], in assay [12] and in assay [13] was inactive. In addition, the outcome in assay [14], in assay [16] and in [17] was inactive. For the same compound, the values for the potentiation in [4] and in [15] were 14% (active) and 19.7% (active), respectively.
In the case of `CCOP(=O)(OCC)c1nc(-c2ccc(Cl)cc2Cl)oc1N1CCCCC1`, the result in [1], in assay [2], in assay [3], in assay [4], in assay [5] and in assay [6] was inactive. Further, the result in assay [7], in [8], in assay [9], in assay [10], in [11] and in assay [12] was inactive. Besides, the result in [13], in assay [14], in assay [16] and in assay [17] was inactive. In addition, the potentiation in assay [15] is 54.2% (active).
Consider `Cc1cc(=O)oc2cc(NC(=S)NCc3ccccn3)ccc12`, for which the result in assay [1], in assay [2], in assay [3], in assay [4], in assay [5] and in assay [6] was inactive. Besides, the result in [7], in [8], in assay [9], in assay [10], in [11] and in assay [12] was inactive. The outcome in [13], in assay [14], in assay [15], in [16] and in [17] was inactive.
